Assay outcomes: PubChem BioAssay, several laboratories
LANA DNA inh: inhibitors of KSHV LANA C-terminal domain DNA binding; MBP-C-LANA/FAM-LBS DNA binding, fluorescence polarization; inhibition, % at 9 µM; 0.078% of 340,000 active; AID 504423;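 active = highest replicate inhibition at or above 60% at 9 µM, even if other replicates fall short; inactive = all replicates below 60% inhibition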
Cardiac RTF inh: cardiac RTF calcium desensitization. IANBD-labeled cardiac RTF, Ca2+ fluorescence. 0.12% of 340,000 active. P19429+P45379. inhibition, % at 7.15 µM. AID 493244;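 active = inhibition above the mean inhibition of all tested compounds plus 3 SD, cut at about 17% in these data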;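 also: assay run at fixed EC70 calcium of 1.6 mM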
Keap1 Nrf2 FP: disrupts human Keap1 binding to Nrf2 peptide; Keap1 Kelch-Nrf2 peptide fluorescence polarization, 1536-well; inhibition, % at 9.4 µM; 0.15% of 340,000 active; in the data active = inhibition above about 12%;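 also: human Keap1 Kelch domain with fluorescein labeled Nrf2 9mer peptide probe; higher means more block of Keap1 binding to Nrf2 peptide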
E coli Lon inh: inhibitors of E. coli Lon protease | P0A9M0 | purified E. coli Lon protease, fluorescence polarization | inhibition, % at 7.94 µM | 0.42% of 360,000 active | AID 602123; in the data active = inhibition above about 13%, passing the limit was not always enough
cardiac RTF act: cardiac RTF calcium sensitization | P19429+P45379 | IANBD-labeled TnC RTF fluorescence at EC20 calcium; 0% EC20 calcium, 100% full calcium | activation, % at 7.2 µM | 0.24% of 340,000 active;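 active = activation above the mean over all tested compounds plus 3 SD, cut at about 30% in these data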;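 also: rise in fluorescence read as greater calcium sensitivity of cardiac thin filaments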
RTF Ca inh conf: cardiac RTF calcium sensitivity inhibition, confirmation | reconstituted cardiac thin filaments, calcium sensitivity fluorescence | shares compounds with Cardiac RTF inh | AID 504635 | 8% of 360 active | inhibition, % at 7.15 µM; in the data active = inhibition above about 18%
DNA intercal 2: DNA intercalation in C-LANA counter-screen | shares compounds with LANA DNA inh | Acridine orange-DNA displacement, fluorescence polarization | AC50, µM (series often up to 35 µM) | 20 tested, under 10 active;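 active = signal drop with an AC50 no more than ten times the top valid dose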
Keap1 TSA: Keap1 (human) Kelch domain binding. max delta Tm, degrees C. 8% of 400 active. shares compounds with Keap1 Nrf2 FP. Keap1 Kelch thermal shift, delta Tm; active compounds read high; in the data active = max delta Tm above about 0.48 degrees C
Each line names hits and unclear results; the compound was inactive in the other large screens (follow-up assays come after a bar, where shown). Most compounds without a hit are left out; they make up all but 0.82% or so of the library.

COc1ccc(C(=O)N(C)CCCC2CCCC2)cc1OC1CCN(C(C)C)CC1	none
CN(C)C1=NCCN1CCc1cccc(F)c1	none
Cc1cc(/C=C(\C#N)c2nc3ccccc3[nH]2)c(C)n1C	none
CCCOC(=O)c1ccc(NC(=O)c2c(Cl)ccc(Cl)c2OC)cc1	Cardiac RTF inh 21 | RTF Ca inh conf inactive
Cc1cc(/C=C2\SC(=S)NC2=O)cc(C)c1O	none
Cn1nc(C(=O)Nc2ccc(S(=O)(=O)N3CCOCC3)cc2)c2ccccc2c1=O	none
Cc1ccc(-n2c(SCC(=O)O)nc3sc4c(c3c2=O)CCCC4)cc1	Cardiac RTF inh 17 | RTF Ca inh conf inactive
CC1CCCCC1NC(=O)COC(=O)CN1C(=O)c2ccccc2C1=O (stereo not given)	none
C[n+]1ccc2[nH]c3ccccc3c2c1	none (no result: LANA DNA inh, Cardiac RTF inh, Keap1 Nrf2 FP, cardiac RTF act)
CN1CCN(c2cc(N3CCN(C(=O)c4ccco4)CC3)c3c4c(onc24)-c2ccccc2C3=O)CC1	none
O=C(O)c1cccc(-n2cccc2/C=C2/NC(=O)N(c3ccc(Cl)cc3)C2=O)c1	LANA DNA inh 110, Cardiac RTF inh 75, Keap1 Nrf2 FP 19 | RTF Ca inh conf 55 | Keap1 TSA inactive
O=C(NNC(=O)c1ccccc1-n1cccc1)c1cccnc1	none (no result: LANA DNA inh, Cardiac RTF inh, Keap1 Nrf2 FP, cardiac RTF act)
COC(=O)c1c(C)[nH]c(C(=O)COC(=O)Cn2cc(C(F)(F)F)ccc2=O)c1C	none
CCCCN(C(=O)c1ccc(-n2nc(C)cc2C)cc1)c1c(N)n(CCC)c(=O)[nH]c1=O	none
O=C1C(=Cc2ccco2)CCC1=Cc1ccco1	LANA DNA inh 116, Cardiac RTF inh 29, Keap1 Nrf2 FP 20 | RTF Ca inh conf 60 | Keap1 TSA 0.86
C/C(=N\NC(=S)NCc1ccccc1)c1ccc(C)o1	Cardiac RTF inh 21 | RTF Ca inh conf inactive
O=C(O)CC(C(=O)O)N1C(=O)/C(=C/C=C/c2ccco2)SC1=S (stereo not given)	LANA DNA inh 106, Cardiac RTF inh 66 | RTF Ca inh conf 21 | DNA intercal 2 inactive
COc1ccc(-n2nnnc2SCC(=O)Nc2c(C)n[nH]c2C)cc1	none
O=C(O)C1Nc2c(O)cc(Cl)c([N+](=O)[O-])c2C2C=CCC12 (stereo not given)	LANA DNA inh 120, Cardiac RTF inh 86, Keap1 Nrf2 FP 42 | RTF Ca inh conf 36 | DNA intercal 2 inactive | Keap1 TSA 0.92
COc1ccc(/C=C/C(=O)NC(=S)Nc2ccc(C(=O)O)cc2)cc1	Cardiac RTF inh 58, cardiac RTF act 33 | RTF Ca inh conf inactive
NC(=O)c1cc2ccccc2oc1=NCc1ccccc1	none
CCc1ccc(OCC(=O)NNC(=O)c2nn(CC)c(=O)c3ccccc23)cc1	Cardiac RTF inh 18 | RTF Ca inh conf inactive
O=C(NCc1ccccn1)C1CN(S(=O)(=O)c2ccccc2)CCN1S(=O)(=O)c1ccccc1 (stereo not given)	none (no result: Cardiac RTF inh, cardiac RTF act)
CCc1cc2c(CN(C)Cc3ccccc3F)cc(=O)oc2cc1O	Cardiac RTF inh 18 | RTF Ca inh conf inactive
CCn1ncc(/C=C2/SC(=S)NC2=O)c1C	Cardiac RTF inh 19 | RTF Ca inh conf inactive
O=C(N/N=C/c1ccc(Br)s1)c1cccc([N+](=O)[O-])c1	Cardiac RTF inh 18 | RTF Ca inh conf inactive
O=C(O)/C=C/C(O)c1ccc(Cl)cc1 (stereo not given)	Cardiac RTF inh 18 | RTF Ca inh conf inactive
CC1(c2ccc(Cl)cc2)NC(=O)N(CC(=O)N2CCN(C(=O)c3cccs3)CC2)C1=O (stereo not given)	none (no result: LANA DNA inh, Cardiac RTF inh, Keap1 Nrf2 FP, cardiac RTF act)
COc1ccc(NC(=O)CC23CC4CC(CC(C4)C2)C3)cn1	Cardiac RTF inh 17 | RTF Ca inh conf inactive
COc1ccccc1-n1c(SCC(=O)Nc2ccc(C)cc2)nc(O)cc1=O	Cardiac RTF inh 18 | RTF Ca inh conf inactive
O=S(=O)(NN=C1CCCCCCC1)c1ccccc1	none (no result: LANA DNA inh, Cardiac RTF inh, Keap1 Nrf2 FP, cardiac RTF act)
